Several values for one entry are separate records, joined by “and”; a condition that tells them apart may be missing. Equal entries are not always repeated. Inconclusive results are not listed. A structure can be active in one record and inactive in another. Activity calls are given as the source filed them. Unless noted, calls come from the whole dose curve; as a rule, active = well fitted curve in the direction sought with a large enough effect in the repeat runs; inconclusive = weak or mixed curves; inactive = no such curve, though single readings can be large; an effect the other way counts as inactive or inconclusive.

These results are taken from PubChem BioAssay (Tox21).

Experiment [1] is described as follows: qHTS assay to identify small molecule antagonists of the sonic hedgehog signaling (Shh) pathway (AID 1259369; calls by dose curve; note: nearly all actives have a fitted effect of over 45% in size; note: potency is the fitted concentration of half-maximal effect). In short, it runs like this: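 NIH/3T3-derived Gli1-Luc reporter cells plated 4 h, dosed with compound, then stimulated with conditioned medium for 24 h at 37 C. Firefly luciferase luminescence read after 30 min with detection reagent at room temperature.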
A general note: qHTS replaces the single test concentration by a dilution series.

Experiment [2] deals with Estrogen receptor beta (Homo sapiens) (UniProt Q92731). The experiment can be described thus: qHTS assay to identify small molecule agonists of the estrogen receptor beta (ER-beta) signaling pathway (AID 1259377; active = well fitted activation curve with a large enough effect in the signal ratio in the repeat runs, not every such curve was filed as active; the % refers to the signal ratio). In short, it runs like this: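 In HEK293T cells bearing a UAS-beta-lactamase reporter under ER-beta control, DMSO-delivered compounds were incubated for 16 hr at 37C. Activity was detected as fluorescence 2 hours after LiveBLAzer B/G FRET substrate addition.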
Chain of Estrogen receptor beta (Homo sapiens) (Q92731 whole entry, looked up): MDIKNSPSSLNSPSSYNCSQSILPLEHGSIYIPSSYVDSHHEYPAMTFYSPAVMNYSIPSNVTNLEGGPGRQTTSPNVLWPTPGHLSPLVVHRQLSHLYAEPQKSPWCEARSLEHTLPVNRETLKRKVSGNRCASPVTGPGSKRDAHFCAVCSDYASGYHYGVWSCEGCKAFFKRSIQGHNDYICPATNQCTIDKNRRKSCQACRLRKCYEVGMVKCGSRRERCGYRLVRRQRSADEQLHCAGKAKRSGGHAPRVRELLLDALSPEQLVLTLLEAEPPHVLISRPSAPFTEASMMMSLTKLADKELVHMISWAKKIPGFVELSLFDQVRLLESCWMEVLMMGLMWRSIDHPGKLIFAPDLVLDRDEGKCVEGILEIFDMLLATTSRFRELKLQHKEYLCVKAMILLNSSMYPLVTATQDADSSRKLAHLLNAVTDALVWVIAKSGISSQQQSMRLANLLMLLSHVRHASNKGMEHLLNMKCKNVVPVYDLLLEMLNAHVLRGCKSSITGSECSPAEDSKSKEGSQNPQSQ

Experiment [3] shares this target. Kind of experiment: qHTS assay to identify small molecule antagonists of the estrogen receptor beta (ER-beta) signaling pathway (AID 1259378; active = well fitted inhibition curve with a large enough effect in the signal ratio in the repeat runs, not every such curve was filed as active; the % refers to the signal ratio; note: potency is the fitted concentration of half-maximal effect). In short, it runs like this:
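ER-beta-UAS-bla HEK293T (GripTite) cells in 2% charcoal-stripped FBS medium were preincubated 6 hr at 37C, dosed with compound, then stimulated with 1 nM E2 (final) for 16 hr; beta-lactamase reporter read by B/G FRET fluorescence after 2 hr substrate loading.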

The nature of experiment [4]: qHTS assay to identify small molecule agonists of the androgen receptor (AR) signaling pathway in the presence of an antagonist - cell viability counter screen (AID 1259379).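 Note: MDA-kb2 human breast cancer cells carrying an MMTV luciferase reporter; series mostly up to about 92 µM; nearly all actives have a fitted effect of over 25% in size.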 In short, it runs like this:
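MDA-kb2 cells (MMTV-luciferase, AR/GR), 3,000/well, 5 h attachment, then 3.0 µM nilutamide (final) and compounds at 15 concentrations. Viability by CellTiter-Fluor fluorescence after 16 h at 37 °C, 0% CO2, in the reporter wells.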

The nature of experiment [5]: qHTS assay to identify small molecule agonists of the estrogen receptor beta (ER-beta) signaling pathway - cell viability counter screen (AID 1259380). Note: nearly all actives have a fitted effect of over 30% in size. Note: potency is the fitted concentration of half-maximal effect. Summed up: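 ER-beta-UAS-bla HEK293T cells in medium with 2% charcoal-stripped FBS, pre-incubated 6 hr, then treated 16 hr at 37C. Cytotoxicity read in the same wells by CellTiter-Glo luminescence after 30 min at room temperature.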

Experiment [6] in a line: qHTS assay to identify small molecule antagonists of the estrogen receptor beta (ER-beta) signaling pathway - cell viability counter screen (AID 1259382). Note: nearly all actives have a fitted effect of over 55% in size. Note: potency is the fitted concentration of half-maximal effect. In short, it runs like this: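 ER-beta-UAS-bla HEK293T cells in 2% charcoal-stripped FBS medium, treated with compound plus 1 nM 17-beta-estradiol for 16 h at 37C. Viability read by CellTiter-Glo luminescence after 30 min at room temperature in the same wells.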

The nature of experiment [7]: qHTS assay to identify small molecule agonists or antagonists of the thyroid stimulating hormone receptor (TSHR) signaling pathway - wild type cell line counter screen (AID 1259384; calls by dose curve). Summed up:
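Wild-type HEK293 cells were plated 18 h at 37 C/5% CO2, pin-dosed with compound plus Ro20-1724 medium, held 30 min at room temperature, then given cAMP-d2 and anti-cAMP-cryptate; fluorescence was read after 1 h. Fifteen concentrations, triplicate.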

Experiment [8] deals with Thyrotropin receptor (Homo sapiens) (UniProt P16473). Kind of experiment: qHTS assay to identify small molecule antagonists of the thyroid stimulating hormone receptor (TSHR) signaling pathway (AID 1259385; calls by dose curve; note: nearly all actives have a fitted effect of over 20% in size). In short, it runs like this:
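TSHR-HEK293 cells were plated and held 18 h at 37C/5% CO2, then given compound plus Ro20-1724 and stimulated with TSH at 1.5 ng/mL final. After 30 min at room temperature, cAMP was detected with cAMP-d2/anti-cAMP-cryptate (1 h) by fluorescence.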

The nature of experiment [9]: qHTS assay to identify small molecule agonists of the estrogen receptor alpha (ER-alpha) signaling pathway in the presence of an antagonist - cell viability counter screen (AID 1259386).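 Note: series mostly up to about 92 µM; cells exposed to compounds for 22 h at 37 °C before the viability read; nearly all actives have a fitted effect of over 30% in size.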 Summed up: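 Cell viability in VM7Luc4E2 cells (endogenous full-length ER-alpha) measured by CellTiter-Fluor fluorescence in the same wells as the luciferase screen. Cells pre-cultured 5 days in charcoal-stripped serum, then treated 22 h with compounds at 15 concentrations plus 10.0nM ICI-182,780.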

Experiment [10] deals with Progesterone receptor (Homo sapiens) (UniProt P06401). Kind of experiment: qHTS assay to identify small molecule agonists of the progesterone receptor (PR) signaling pathway (AID 1346784; calls by dose curve; note: nearly all actives have a fitted effect of over 30% in size). Summed up:
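Using charcoal-stripped serum (2%) to limit endogenous steroids, PR-UAS-bla HEK 293T cells received compounds for 16 hr at 37C after 6 hr plating; beta-lactamase FRET fluorescence was recorded following 2 hr substrate loading at room temperature.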

For experiment [11] the target is unchanged. Kind of experiment: qHTS assay to identify small molecule antagonists of the progesterone receptor (PR) signaling pathway (AID 1346795; active = well fitted inhibition curve with a large enough effect in the signal ratio in the repeat runs, not every such curve was filed as active; the % refers to the signal ratio; note: potency is the fitted concentration of half-maximal effect). Summed up:
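Inhibition of R5020-induced (1 nM final) beta-lactamase reporter signal in PR-UAS-bla HEK293T cells was scored by FRET fluorescence after overnight (16 hr) compound treatment.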

A short description of experiment [12]: qHTS assay to identify small molecule antagonists of the progesterone receptor (PR) signaling pathway - cell viability counter screen (AID 1346798). Note: series mostly up to about 92 µM; nearly all actives have a fitted effect of over 50% in size. Summed up:
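ATP content as viability readout: CellTiter-Glo luminescence, 30 min room temperature, in PR-UAS-bla HEK293T cells after 16 hr compound/R5020 treatment at 37C and 5% CO2.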

Experiment [13] in a line: qHTS assay to identify small molecule agonists of the progesterone receptor (PR) signaling pathway - cell viability counter screen (AID 1346799; calls by dose curve; note: nearly all actives have a fitted effect of over 45% in size; note: potency is the fitted concentration of half-maximal effect). In short, it runs like this: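 Cytotoxicity in PR-bla HEK293T cells: 16 h compound, 37C; CellTiter-Glo added post-FRET read; luminescence after 30 min RT.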
Experiment [14] is described as follows: qHTS assay to identify small molecule antagonists of the TGF-beta/Smad signaling pathway - cell viability counter screen (AID 1346824). Note: nearly all actives have a fitted effect of over 50% in size. Summed up: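 SBE-bla HEK 293T cells were plated overnight at 37 C, then given compounds in DMSO plus TGF-beta1 (added as 0.25 ng/mL solution) for 5 hr. After the bla read, CellTiter-Glo was added to the same wells and luminescence read after 30 min at room temperature.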

The nature of experiment [15]: qHTS assay to identify small molecule agonists of the TGF-beta/Smad signaling pathway - cell viability counter screen (AID 1346829). Note: top concentration of the series differs between compounds; nearly all actives have a fitted effect of over 45% in size. Summed up: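 Compound-treated SBE-bla HEK 293T cells (5 hr, 37 C) were assessed for viability with CellTiter-Glo in parallel with the reporter read.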
The nature of experiment [16]: qHTS assay to identify small molecule agonists of the TGF-beta/Smad signaling pathway (AID 1346859; active = well fitted activation curve with a large enough effect in the signal ratio in the repeat runs, not every such curve was filed as active; the % refers to the signal ratio; note: series mostly up to about 77 µM). In short, it runs like this:
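Stable Smad binding element-beta-lactamase HEK 293T cells; 5 hr compound exposure at 37 C under 5% CO2; 2 hr room-temperature substrate step; fluorescence excited at 405 nm, collected at 460 nm and 530 nm.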

Experiment [17] concerns the target Thyrotropin-releasing hormone receptor (Homo sapiens) (UniProt P34981). Kind of experiment: qHTS assay to identify small molecule antagonists of the thyrotropin-releasing hormone receptor (TRHR) signaling pathway (AID 1346877; active = well fitted inhibition curve with a large enough effect in the repeat runs, not every such curve was filed as active; note: series mostly up to about 51 µM). In short, it runs like this: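 TRHR-expressing HEK293 cells loaded with calcium dye for 2 h at 37 C; compounds pre-incubated 5 min at room temperature before TRH challenge at 1 nM final. Intracellular calcium fluorescence read kinetically for 3 min; 15 concentrations in triplicate.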

For experiment [18] the target is unchanged. The experiment can be described thus: qHTS assay to identify small molecule agonists of the thyrotropin-releasing hormone receptor (TRHR) signaling pathway (AID 1346891; calls by dose curve; note: series mostly up to about 58 µM). Summed up: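 In 1536-format, 1500 TRHR-Hek293 cells per well grew 18 h, took up calcium dye for 2 h at 37 °C, received compound, and were read kinetically; 15-point titrations, triplicates.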

Experiment [19] deals with Estrogen receptor (Homo sapiens) (UniProt P03372). Kind of experiment: qHTS assay to identify small molecule agonists of the estrogen receptor alpha (ER-alpha) signaling pathway in the presence of an antagonist (AID 1259383; calls by dose curve; note: top concentration of the series differs between compounds; nearly all actives have a fitted effect of over 15% in size). In short, it runs like this:
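VM7Luc4E2 cells express endogenous full-length ER-alpha with an ERE-luciferase reporter and were hormone-deprived for 5 days. Compounds at 15 concentrations were added with 10.0nM ICI-182,780 for 22hr at 37C. Luminescence was read with ONE-Glo.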

Chain of Thyrotropin receptor (Homo sapiens) (P16473 whole entry, looked up): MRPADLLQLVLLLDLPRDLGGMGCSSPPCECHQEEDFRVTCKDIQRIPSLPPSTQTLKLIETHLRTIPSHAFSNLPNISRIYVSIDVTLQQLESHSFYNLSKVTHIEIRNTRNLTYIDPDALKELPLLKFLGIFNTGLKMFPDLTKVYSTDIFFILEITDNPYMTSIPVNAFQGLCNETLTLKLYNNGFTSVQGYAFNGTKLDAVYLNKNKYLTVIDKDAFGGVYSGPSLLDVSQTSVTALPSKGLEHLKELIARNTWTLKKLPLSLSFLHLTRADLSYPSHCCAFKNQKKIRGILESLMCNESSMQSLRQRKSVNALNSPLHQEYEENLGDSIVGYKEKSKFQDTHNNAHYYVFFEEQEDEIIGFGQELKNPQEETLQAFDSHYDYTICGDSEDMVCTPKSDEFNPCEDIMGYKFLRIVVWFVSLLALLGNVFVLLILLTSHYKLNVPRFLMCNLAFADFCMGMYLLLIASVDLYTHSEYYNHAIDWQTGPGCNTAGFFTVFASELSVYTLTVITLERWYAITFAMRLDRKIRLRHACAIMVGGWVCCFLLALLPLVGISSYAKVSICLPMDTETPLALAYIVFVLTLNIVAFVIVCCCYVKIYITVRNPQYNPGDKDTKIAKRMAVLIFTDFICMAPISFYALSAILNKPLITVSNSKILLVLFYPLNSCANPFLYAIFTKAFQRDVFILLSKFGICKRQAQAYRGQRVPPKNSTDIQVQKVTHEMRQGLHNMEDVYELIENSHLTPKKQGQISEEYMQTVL
Chain of Thyrotropin-releasing hormone receptor (Homo sapiens) (P34981 whole entry, looked up): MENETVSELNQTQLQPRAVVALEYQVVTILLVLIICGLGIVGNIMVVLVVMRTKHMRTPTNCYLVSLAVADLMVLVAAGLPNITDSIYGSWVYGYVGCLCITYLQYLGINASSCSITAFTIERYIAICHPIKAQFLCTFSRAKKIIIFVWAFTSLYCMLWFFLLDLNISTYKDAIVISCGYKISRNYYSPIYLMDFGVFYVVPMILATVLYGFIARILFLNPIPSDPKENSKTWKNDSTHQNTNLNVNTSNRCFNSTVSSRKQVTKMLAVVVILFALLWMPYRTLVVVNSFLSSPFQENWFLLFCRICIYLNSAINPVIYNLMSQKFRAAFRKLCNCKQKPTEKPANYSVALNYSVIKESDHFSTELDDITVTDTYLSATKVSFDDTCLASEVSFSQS
Chain of Progesterone receptor (Homo sapiens) (P06401 whole entry, looked up): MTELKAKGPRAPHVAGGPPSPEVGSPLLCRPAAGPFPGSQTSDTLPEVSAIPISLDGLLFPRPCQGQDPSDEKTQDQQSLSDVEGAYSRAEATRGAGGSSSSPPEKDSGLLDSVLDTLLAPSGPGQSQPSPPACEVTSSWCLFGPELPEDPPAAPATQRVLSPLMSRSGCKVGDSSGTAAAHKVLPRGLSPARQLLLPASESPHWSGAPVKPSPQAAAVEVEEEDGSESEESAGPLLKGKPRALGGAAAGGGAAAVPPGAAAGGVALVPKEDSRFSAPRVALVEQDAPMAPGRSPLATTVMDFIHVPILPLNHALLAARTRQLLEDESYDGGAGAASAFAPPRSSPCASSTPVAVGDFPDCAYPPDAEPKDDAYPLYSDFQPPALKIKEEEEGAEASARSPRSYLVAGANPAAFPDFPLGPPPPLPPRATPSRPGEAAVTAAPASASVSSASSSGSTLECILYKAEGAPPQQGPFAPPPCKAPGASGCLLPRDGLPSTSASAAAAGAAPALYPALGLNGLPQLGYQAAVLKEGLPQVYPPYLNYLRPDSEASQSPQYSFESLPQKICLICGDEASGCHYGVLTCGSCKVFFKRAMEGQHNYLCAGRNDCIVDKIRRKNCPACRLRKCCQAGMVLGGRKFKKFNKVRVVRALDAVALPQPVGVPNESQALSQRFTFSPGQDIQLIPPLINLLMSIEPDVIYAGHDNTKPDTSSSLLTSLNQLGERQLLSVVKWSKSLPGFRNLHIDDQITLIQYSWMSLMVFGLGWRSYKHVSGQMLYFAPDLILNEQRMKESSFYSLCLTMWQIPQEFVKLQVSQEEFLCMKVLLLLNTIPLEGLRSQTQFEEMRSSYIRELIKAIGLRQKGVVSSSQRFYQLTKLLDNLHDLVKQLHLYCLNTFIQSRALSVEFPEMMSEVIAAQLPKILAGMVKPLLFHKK
Chain of Estrogen receptor (Homo sapiens) (P03372 whole entry, looked up): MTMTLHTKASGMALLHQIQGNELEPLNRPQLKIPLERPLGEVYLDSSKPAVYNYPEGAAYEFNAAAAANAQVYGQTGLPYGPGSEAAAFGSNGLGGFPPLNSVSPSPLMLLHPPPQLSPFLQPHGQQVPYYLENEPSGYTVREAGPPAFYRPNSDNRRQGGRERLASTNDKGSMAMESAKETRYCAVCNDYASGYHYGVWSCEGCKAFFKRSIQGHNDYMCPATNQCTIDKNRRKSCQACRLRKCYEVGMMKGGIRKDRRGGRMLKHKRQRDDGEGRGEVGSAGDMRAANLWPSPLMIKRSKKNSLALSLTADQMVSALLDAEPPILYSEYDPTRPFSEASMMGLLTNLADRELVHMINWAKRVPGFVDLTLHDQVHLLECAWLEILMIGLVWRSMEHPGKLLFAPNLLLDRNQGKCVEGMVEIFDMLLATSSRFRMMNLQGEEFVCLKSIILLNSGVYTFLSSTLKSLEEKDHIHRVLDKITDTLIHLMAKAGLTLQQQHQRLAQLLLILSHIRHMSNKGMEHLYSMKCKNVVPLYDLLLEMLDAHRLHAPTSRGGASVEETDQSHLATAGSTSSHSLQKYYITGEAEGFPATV

For `CC/C(C)=N/O`, the Potency result in experiment [1], in experiment [2], in [3], in experiment [4], in [5] and in [6] was “inactive” each time. The Potency entry in experiment [7], in [8], in experiment [9], in experiment [10], in experiment [11] and in [12] was “inactive” throughout. Further, the Potency entry in experiment [13], in [14], in [15], in experiment [16] and in experiment [17] was “inactive” in each case. In experiment [18], the molecule was called inactive.

For the molecule `C=C(C)CC(C)(C)C`, the Potency result in experiment [1], in [2], in experiment [3], in [4], in experiment [5] and in experiment [6] was “inactive” in each case. The Potency result in [8], in [9], in [10], in [11], in experiment [12] and in experiment [13] was “inactive” each time. In addition, the Potency entry in experiment [14], in [15], in experiment [16] and in [17] was “inactive” throughout. The outcome in experiment [18] was inactive.

Consider `CC(=O)OC(C)(C)C1CC=C(C)CC1` (stereo not drawn), for which the Potency result in [1], in [4], in experiment [5], in experiment [6], in experiment [19] and in experiment [7] was “inactive” each time. Further, the Potency result in [8], in [9], in [10], in [11], in experiment [12] and in experiment [13] was “inactive” in each case. Further, the Potency entry in experiment [14], in [15], in [16] and in experiment [17] was “inactive” each time. Also, in [18], the molecule was classed as inactive.

Turning to `CC(=O)OCCC(C)C`, the Potency result in experiment [1], in experiment [2], in experiment [3], in [4], in experiment [5] and in [6] was “inactive” throughout. For the same molecule, the Potency result in experiment [9], in [10], in [11], in experiment [12], in experiment [13] and in experiment [14] was “inactive” each time. Moreover, the Potency entry in experiment [15], in [16] and in experiment [17] was “inactive” throughout. For the same molecule, the molecule was classed as inactive in experiment [18].

`CC(CN1c2ccccc2Sc2ccccc21)N(C)C` (stereo not drawn): the Potency in experiment [1] is 12.3 µM (active) and 27.3 µM (active) and 13.3 µM (active); in experiment [3], 43.3 µM (active) and 29.8 µM (active); in experiment [5], 49.1 µM (active) and 24.3 µM (active) and 23.7 µM (active); in [6], 24.6 µM (active) and 21.7 µM (active) and 16.8 µM (active); in experiment [11], 61.8 µM (active) and 30.6 µM (active); in experiment [13] it was 69.3 µM (active) and 30.6 µM (active) and inactive. For the same molecule, the Potency entry in experiment [2], in experiment [4], in experiment [7], in experiment [8], in experiment [9] and in experiment [10] was “inactive” in each case. The Potency result in [14], in experiment [15], in [16] and in experiment [17] was “inactive” throughout. Moreover, in experiment [18], the molecule was classed as inactive.

In the case of `CCCCCC(C)=O`, the Potency result in experiment [1] is “inactive and 27.3 µM (active)”; in experiment [13] it was “inactive and 61.1 µM (active)”. Moreover, the Potency entry in experiment [2], in [3], in [4], in [5], in experiment [6] and in experiment [9] was “inactive” throughout. For the same molecule, the Potency result in experiment [10], in experiment [11], in experiment [12], in experiment [14], in [15] and in [16] was “inactive” each time. Moreover, in experiment [17], the Potency entry was “inactive”. In addition, in experiment [18], the call was inactive.

With `CCCCCNCCCCC`, the Potency result in [1], in experiment [2], in experiment [3], in experiment [4], in experiment [5] and in experiment [6] was “inactive” each time. Also, the Potency result in experiment [8], in experiment [9], in experiment [10], in experiment [11], in experiment [12] and in experiment [13] was “inactive” throughout. The Potency entry in experiment [14], in experiment [15], in experiment [16] and in experiment [17] was “inactive” each time. In experiment [18], the molecule was called inactive.

As to `CC(O)CNCC(C)O` (stereo not drawn), the Potency entry in experiment [1], in [4], in [5], in experiment [6], in [19] and in experiment [7] was “inactive” in each case. The Potency entry in experiment [8], in [9], in experiment [10], in experiment [11], in experiment [12] and in [13] was “inactive” throughout. For the same molecule, the Potency entry in [14], in experiment [15] and in [16] was “inactive” in each case.
